Laboratory results published in PubChem BioAssay AID881 (National Center for Advancing Translational Sciences (NCATS), 2007).
Out of some 110,000 compounds screened, about 610 (0.55%) were called active. Another 3% or so got no clear call; they are omitted. The entries come from a sample that favours actives as a whole. Unmarked numbers belong to inactive results. Calls follow the shape of the dose curve; as a rule, active = well fitted inhibition curve with a large enough effect; inconclusive = small, poorly fitted or top-dose-only effect; inactive = no such curve, though single readings can be large or run the other way.

molecular target: Polyunsaturated fatty acid lipoxygenase ALOX15B (Homo sapiens) (UniProt O15296); assay: qHTS Assay for Inhibitors of 15-hLO-2 (15-human lipoxygenase 2); details: purified 15hLO-2, xylenol orange hydroperoxide absorbance; series mostly up to 57.1 µM; activity change, negative = inhibition: at the top concentration; also: nearly all actives have a fitted effect of over 60% in size
Text: Assay Overview: NIH Molecular Libraries Screening Centers Network [MLSCN] NIH Chemical Genomics Center [NCGC] MLSCN Grant: MH081283-01A1 PI Name: Holman, T.R., University of California, Santa Cruz Human lipoxygenase 15hLO-2 is a member of the closely related lipoxygenase family of enzymes which catalyze the site-specific oxidation of arachidonic acid to various hormone precursor molecules and as such is a candidate for drug development in a variety of disease areas, such as cancer and inflammation. Inhibition of 15hLO-2 activity was screened by utilizing arachidonic acid as a substrate. The extent of hydroperoxide product formation was measured by a secondary chromogenic reaction in which xylenol orange (XO, Sigma-Aldrich, cat. number 39,818-7) reacts with the ferric ions produced from the reaction between the hydroperoxide and ferrous ions. The Fe(III)-XO complex is characterized with red-shifted absorbance at 560 nm. A purified preparation of human 15hLO-2 was supplied by Professor Ted Holman, University of California, Santa Cruz.
Assay Protocol: Buffer: 25 mM Hepes pH 7.5, 0.01% Triton X-100. Reagents/Controls: Buffer in columns 3 and 4 as negative control (no enzyme). Substrate solution: 45 uM arachidonic acid (Sigma-Aldrich, St. Louis, MO) final concentration dispensed throughout the plate. Enzyme: 50 nM 15hLO-2 final concentration in columns 1, 2, 5-48. Column 1 is neutral (100% activity). Column 2 contained pin-transferred titration of NDGA (nordihidroguaiaretic acid, Sigma-Aldrich, N 5023, top concentration 10 mM in DMSO, then 1:2 dilution in duplicate). (Dilution factor: 23 nL into 4 uL.) Chromogenic detection reagent (divalent iron/xylenol orange, Fe-XO): 200 uM xylenol orange plus 300 uM ferrous ammonium sulfate prepared freshly in 50 mM sulfuric acid. Assay Steps: Three uL of enzyme were dispensed to 1536-well Greiner black clear bottom plates. Compounds and controls (23 nL) were transferred via Kalypsys PinTool. The plates were incubated for 15 min at room temperature, and then 1 uL of substrate solution was added to start the reaction. After room temperature incubation for 90 minutes, 4 uL of Fe-XO solution was added to each well followed by a short spin (1000 rpm, 15 sec) and the plates were then incubated for 30 min. The absorbance at 405 and 573 nm were measured using ViewLux (Perkin-Elmer) High-throughput CCD imager and absorbance protocol settings. The 573-to-405 absorbance ratio was used to compute reaction progress.
% is scaled to controls: 0 for no effect and ±100 for the full control effect; potency is read from the fitted curve at half-maximal effect.

Chain of Polyunsaturated fatty acid lipoxygenase ALOX15B (Homo sapiens) (O15296 whole entry, looked up): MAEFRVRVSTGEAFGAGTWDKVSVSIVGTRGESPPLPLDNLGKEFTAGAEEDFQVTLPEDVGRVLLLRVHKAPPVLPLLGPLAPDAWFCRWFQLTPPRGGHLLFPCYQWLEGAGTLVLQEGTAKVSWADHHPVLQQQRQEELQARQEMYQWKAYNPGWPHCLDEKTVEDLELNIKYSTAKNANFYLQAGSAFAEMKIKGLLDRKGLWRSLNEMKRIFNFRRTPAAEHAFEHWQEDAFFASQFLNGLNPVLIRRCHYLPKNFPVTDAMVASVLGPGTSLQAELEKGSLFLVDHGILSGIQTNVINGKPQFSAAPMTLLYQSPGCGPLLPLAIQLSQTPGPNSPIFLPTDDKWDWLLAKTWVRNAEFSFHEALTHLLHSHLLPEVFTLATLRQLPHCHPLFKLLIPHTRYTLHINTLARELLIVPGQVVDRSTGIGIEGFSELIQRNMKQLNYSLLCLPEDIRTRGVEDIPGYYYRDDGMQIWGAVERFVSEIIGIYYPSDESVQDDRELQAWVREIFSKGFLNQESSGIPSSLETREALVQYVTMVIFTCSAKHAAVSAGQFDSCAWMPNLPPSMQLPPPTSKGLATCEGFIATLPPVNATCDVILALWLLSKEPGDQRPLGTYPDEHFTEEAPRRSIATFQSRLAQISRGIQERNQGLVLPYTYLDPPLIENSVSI

Row | SMILES | activity change, negative = inhibition | Potency
1 | CCN(CC)c1ccc(NC(=O)c2ccc(Cl)nc2)cc1 | -20.5% | –
2 | COCC(C)NC(=O)c1ccc(-n2nc(C(F)(F)F)cc2-c2cccs2)cc1 (stereo not given) | 4.55% | –
3 | CC(C)NS(=O)(=O)c1ccc(NC(=O)C2CCCCC2)cc1 | -5.18% | –
4 | COc1ccccc1NC(=O)[C@H](COCc1ccccc1)NC(=O)OC(C)(C)C | -3.55% | –
5 | COc1ccc(C2CC(=O)Oc3ccc(C(C)(C)C)cc32)cc1 (stereo not given) | -11.2% [at 0.0915 µM] | –
6 | CCOC(=O)c1c(NC(C)=O)sc2c(O)c(Br)ccc12 | -25.8% | –
7 | Cc1ccccc1OCC(=O)NCC(=O)OCC(=O)c1ccc2ccccc2c1 | 5.04% | –
8 | COc1cc(/C=N/O)cc(Br)c1OCc1cccc(Cl)c1 | -5.31% | –
9 | COC(=O)c1cc(NC(=O)CC2C(=O)NCCN2C(=O)c2ccc(F)cc2)cc(C(=O)OC)c1 (stereo not given) | -1.66% | –
10 | O=C(O)CSCc1ccc(C(=O)O)o1 | 2.71% | –
11 | CC1=C(/C=C/C(C)=C/C=C/C(C)=C/C=C/C=C(C)/C=C/C=C(C)/C=C/C(=O)[C@]2(C)C[C@@H](O)CC2(C)C)C(C)(C)C[C@H](O)C1 | 24.6% [at 0.0915 µM] | –
12 | O=C(NCc1ccc2c(c1)OCO2)C12CC3CC(CC(C3)C1)C2 | -1.12% | –
13 | C=C(C)CSc1nnc(-c2ccc(C)cc2)n1N | -9.67% | –
14 | O=C(Oc1ccccc1)Oc1ccc2c(c1)oc(=O)c1ccccc12 | -17.5% | –
15 | CCCCN(CC)CCNC(=O)c1[nH]c(C)c(C(C)=O)c1C | 3.09% | –
16 | C#C[C@]1(O)CC[C@H]2[C@@H]3CCC4=CC(=O)CC[C@@H]4[C@H]3CC[C@@]21CC | -11.5% [at 0.0915 µM] | –
17 | Cc1cccc(-c2cc(=O)c3cc(C)ccc3o2)c1 | -4.12% | –
18 | O=C1Nc2ccccc2C12Nc1ccccc1S2 (stereo not given) | – | 7.94 µM (active)
19 | O=C(O)CCC(=O)O | 15.2% [at 0.0915 µM] | –
20 | Cc1c(Br)cc(C(=O)N2CCCCCC2)c(C)c1C | 3.77% | –
21 | Cc1ccc(NC2(C#N)C(=O)Nc3ccccc32)cc1 (stereo not given) | -9.55% | –
22 | Cc1ccc(C(=O)OC2=CC(=O)CC(C)(C)C2)cc1 | -18% [at 11.4 µM] | –
23 | CC(=O)CC(c1ccccc1)C1C(=O)Oc2ccccc2C1=O (stereo not given) | 12.2% [at 0.0915 µM] | –
24 | CC(=O)N1C(=O)C2(Nc3ccccc3N2)c2ccccc21 | 3.55% | –
25 | Cc1ccc(S(=O)(=O)N2CCC(=O)N([C@H](COCc3ccccc3)Cc3ccccc3)CC2)cc1 | 6.39% [at 0.0915 µM] | –

Row | SMILES | activity change, negative = inhibition | Potency
26 | N#CC1=C(SCc2ccc(C#N)cc2)N=C(N)C(c2nc(-c3ccccc3)cs2)C12CCCCC2 (stereo not given) | -1.4% | –
27 | Cc1ccc2nc(CC(=O)c3ccc4ccccc4c3)c(=O)[nH]c2c1 | -6.79% [at 11.4 µM] | –
28 | COc1cc(OC)c2c(c1)OC(=O)CC2c1cc(OC)c(OC)c(OC)c1 (stereo not given) | -2.71% [at 0.0915 µM] | –
29 | COc1ccc(C(=O)Nc2ccc(S(=O)(=O)NC(C)C)cc2)cc1 | -1.16% | –
30 | O=c1[nH]c2ccccc2n2c(-c3ccccc3)nnc12 | – | 10 µM (active)
31 | O=C1OCCN1C(=O)[C@H]1[C@H](c2ccc(F)cc2)C(c2ccccc2)=NN1c1ccc(Br)cc1 | -15.7% [at 0.0915 µM] | –
32 | Cc1nc(NC2=NC(C(=O)Nc3ccc(Cl)cc3)CC(=O)N2)nc2ccccc12 (stereo not given) | -5.2% | –
33 | O=C(c1cccc(F)c1)N1CCN(c2ccc([N+](=O)[O-])c(N3CCCCC3)c2)CC1 | -15.7% | –
34 | CC1CCCCC1NC(=O)C1CCCN1S(=O)(=O)c1cccc2nsnc12 (stereo not given) | 5.08% | –
35 | O=C(Nc1cc(C(F)(F)F)ccc1Cl)c1cc2nc3c(c(C(F)(F)F)n2n1)CCCC3 | -8.67% | –
36 | CNC(=O)c1nnc(Cc2ccc(Cl)cc2)o1 | 8.13% | –
37 | COCc1cc(C(C)=O)ccc1OC | 1.18% | –
38 | Cc1ccc(/C=N/NC(=O)Cn2nc(C)c(Br)c2C)o1 | -9.43% | –
39 | N#C/C(=C\c1ccccc1)c1n[nH]c(Cn2cncn2)n1 | -7.73% | –
40 | Clc1ccc(-n2nnnc2CN2CCCCC2)cc1Cl | 0.993% [at 11.4 µM] | –
41 | COc1ccc(Nc2cc(=O)oc3ccccc23)cc1 | -1.16% | –
42 | CC1(C)O[C@@H]2C[C@@H]3[C@H]4C[C@@H](F)C5=CC(=O)C=C[C@]5(C)[C@@]4(F)[C@@H](O)C[C@]3(C)[C@]2(C(=O)CO)O1 | -10.6% [at 0.0915 µM] | –
43 | CC1O[C@@H](Oc2c(-c3ccc(O)c(O)c3)oc3cc(O)cc(O)c3c2=O)C(O)C(O)C1O (stereo not given in full) | -4.62% | –
44 | CC1CCc2c(c3ccccc3[nH]c2=O)O1 (stereo not given) | 7.66% | –
45 | Cc1ccccc1NC(=S)Nc1cccc([N+](=O)[O-])c1 | -5.17% | –
46 | Cc1nnc(NC(=O)CCCOc2ccccc2)s1 | -12.9% | –
47 | O=C(c1ccccc1)N1CCN(c2ccc([N+](=O)[O-])c(NCc3ccco3)c2)CC1 | -17.9% | –
48 | COc1ccc(OC)c(Nc2nc(-c3ccc(O)c(O)c3)cs2)c1 | – | 12.6 µM (active)
49 | CC(C)NC(=O)C(=O)NCCN1CCN(S(=O)(=O)c2ccc(Cl)cc2)CC1 | 8.55% | –
50 | Oc1ccc(O)c2c(O)cccc12 | – | 12.6 µM (active)
